Laboratory results taken from PubChem BioAssay (NCATS).
Values joined by “and” are separate entries in the source; they are usually repeats but may differ in a detail not shown here. Equal values may be shown once. Records with an inconclusive call do not appear. Active and inactive are the calls of the source. Calls come from the whole dose curve; as a rule, active = well fitted curve in the direction sought with a large enough effect; inconclusive = small, poorly fitted or top-dose-only effect, or another doubt; inactive = no such curve, though single readings can be large; an effect the other way counts as inactive or inconclusive.

How the values were obtained:
TAB165 = experiment: qHTS profiling for inhibitors of Plasmodium falciparum proliferation (AID 504749);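 note: 0% = DMSO vehicle and full inhibition = artemisinin control; nearly all actives have a fitted effect of over 60% in size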; details: P. falciparum in erythrocytes, SYBR Green DNA, 72 h; series mostly up to 28.7 µM
How it was run: (§1)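 Parasite proliferation within erythrocytes, 72 h exposure. Endpoint: SYBR Green I fluorescence after overnight lysis at room temperature. Controls: 0.29 uM artemisinin, DMSO.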

W2 = experiment: as above; details: P. falciparum in erythrocytes, SYBR Green DNA, 72 h; series mostly up to 28.7 µM
How it was run: as §1

CRL-7250 = normal cell line; experiment: Cytotoxic Profiling of Annotated Libraries Using Quantitative High-Throughput Screening (AID 1296008); details: Five cell lines viability, CellTiter-Glo ATP luminescence, 48-72 h; max response: stronger effect = lower value; note: nearly all actives have a fitted effect of over 60% in size; for max response: % is set by controls: 0 for no effect and ±100 for the full control effect
How it was run: (§2)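 Compounds were pin-transferred onto cells and incubated 48 or 72 hr at 37 degree Celsius, 95% humidity. CellTiter-Glo was added, plates sat 10 min at room temperature, then ATP-coupled luminescence was imaged as the viability read-out.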

HEK293 = experiment: as above; details: Five cell lines viability, CellTiter-Glo ATP luminescence, 48-72 h; max response: stronger effect = lower value
How it was run: as §2

HaCat [1] = experiment: as above; details: Five cell lines viability, CellTiter-Glo ATP luminescence, 48-72 h; max response: stronger effect = lower value
How it was run: as §2

KB-3-1 = experiment: as above; details: Five cell lines viability, CellTiter-Glo ATP luminescence, 48-72 h; max response: stronger effect = lower value
How it was run: as §2

NIH3T3 [2] = experiment: as above; details: Five cell lines viability, CellTiter-Glo ATP luminescence, 48-72 h; max response: stronger effect = lower value
How it was run: as §2

HEK293T = experiment: qHTS assay to identify novel small-molecules to repurpose for Merkel cell carcinoma treatment (AID 1296009); details: MCC and control cell lines, CellTiter-Glo viability, 72 h; at 44.8 µM (top of the series) unless noted; note: nearly all actives have a fitted effect of over 60% in size
How it was run: (§3)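 qHTS format: cells treated with library compounds in DMSO across 8 (NPC) or 11 (MIPE) concentrations. Readout after 72 hr at 37 degree celsius was CellTiter-Glo luminescence.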

MCC-13 = experiment: as above; details: MCC and control cell lines, CellTiter-Glo viability, 72 h; series mostly up to 46 µM
How it was run: as §3

MCC-26 = experiment: as above; details: MCC and control cell lines, CellTiter-Glo viability, 72 h; series mostly up to 46 µM
How it was run: as §3

MKL-1 = experiment: as above; details: MCC and control cell lines, CellTiter-Glo viability, 72 h; series mostly up to 46 µM
How it was run: as §3

MKL-2 = experiment: as above; details: MCC and control cell lines, CellTiter-Glo viability, 72 h; series mostly up to 46 µM
How it was run: as §3

NIH3T3 [3] = experiment: as above; details: MCC and control cell lines, CellTiter-Glo viability, 72 h; at 44.8 µM (top of the series) unless noted
How it was run: as §3

UISO = experiment: as above; details: MCC and control cell lines, CellTiter-Glo viability, 72 h; series mostly up to 46 µM
How it was run: as §3

WaGa = experiment: as above; details: MCC and control cell lines, CellTiter-Glo viability, 72 h; series mostly up to 46 µM
How it was run: as §3

C33A = experiment: Primary qHTS to identify gynecologic anti-cancer compounds using libraries of approved drugs and bioactive compounds (AID 1345084); details: Gynecologic cancer cell panel viability, ATPlite luminescence, 48 h; series mostly up to 57.5 µM; note: % is set by controls: 0 for no effect and ±100 for the full control effect; nearly all actives have a fitted effect of over 55% in size
How it was run: (§4)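 Cells, 1,000 per well, were allowed to settle for 16 h at 37 C before compound addition. Five concentrations were tested for 48 h, and viability was read by ATPlite luminescence after 15 min at room temperature.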

CASKI = experiment: as above; details: Gynecologic cancer cell panel viability, ATPlite luminescence, 48 h; series mostly up to 57.5 µM
How it was run: as §4

Es-2 = experiment: as above; details: Gynecologic cancer cell panel viability, ATPlite luminescence, 48 h; series mostly up to 57.5 µM
How it was run: as §4

HACAT [4] = experiment: qHTS assay to identify novel small-molecules to repurpose for Merkel cell carcinoma treatment (AID 1296009); details: MCC and control cell lines, CellTiter-Glo viability, 72 h; at 44.8 µM (top of the series) unless noted; note: nearly all actives have a fitted effect of over 60% in size
How it was run: as §3

CAOV3 = experiment: Primary qHTS to identify gynecologic anti-cancer compounds using libraries of approved drugs and bioactive compounds (AID 1345084); details: Gynecologic cancer cell panel viability, ATPlite luminescence, 48 h; series mostly up to 57.5 µM; note: % is set by controls: 0 for no effect and ±100 for the full control effect; nearly all actives have a fitted effect of over 55% in size
How it was run: as §4

O=C(O)c1ccccc1O
inactive: Potency (TAB165) | Potency (W2) | max response (CRL-7250) 0.122% | outcome (HEK293) | max response (HaCat [1]) 2.15% | max response (KB-3-1) 7.74% and -13.4% | outcome (NIH3T3 [2]) | outcome (HEK293T) | Potency (MCC-13) | Potency (MCC-26) | Potency (MKL-1) | Potency (MKL-2) | outcome (NIH3T3 [3]) | Potency (UISO) | Potency (WaGa) | Potency (C33A) | Potency (CASKI) | Potency (Es-2)

CC1CC(OC(=O)C(O)c2ccccc2)CC(C)(C)N1C (centres undefined)
inactive: max response (CRL-7250) -13.8% | outcome (HEK293) | max response (HaCat [1]) 1.05% | max response (KB-3-1) 1.03% and 0.565% | outcome (NIH3T3 [2]) | outcome (HEK293T) | Potency (MCC-13) | Potency (MCC-26) | Potency (MKL-1) | Potency (MKL-2) | outcome (NIH3T3 [3]) | Potency (UISO) | Potency (WaGa) | Potency (C33A) | Potency (CASKI) | Potency (Es-2)

NC(=O)NNc1ccccc1
inactive: Potency (TAB165) | Potency (W2) | max response (CRL-7250) 2.83% | max response (HEK293) 0.574% | max response (HaCat [1]) -7.26% | max response (KB-3-1) 13.6% and -2.9% | max response (NIH3T3 [2]) -2.02% | Potency (MCC-13) | Potency (MCC-26) | Potency (MKL-1) | Potency (MKL-2) | Potency (UISO) | Potency (WaGa) | Potency (C33A) | Potency (CASKI) | Potency (Es-2)

CN1[C@@H]2CC[C@H]1CC(OC(=O)C(O)c1ccccc1)C2 (some centres undefined)
inactive: max response (CRL-7250) 1.28% | max response (HEK293) -8.16% | outcome (HaCat [1]) | max response (KB-3-1) 3.38% and -1.31% and -10.9% | outcome (NIH3T3 [2]) | outcome (HACAT [4]) | Potency (MCC-13) | Potency (MCC-26) | Potency (MKL-1) | Potency (MKL-2) | outcome (NIH3T3 [3]) | Potency (UISO) | Potency (WaGa) | Potency (C33A) | Potency (CAOV3) | Potency (CASKI) | Potency (Es-2)

CCCCCCCCCCCCCCCC(=O)NCCO
inactive: Potency (TAB165) | Potency (W2) | outcome (CRL-7250) | outcome (HEK293) | max response (HaCat [1]) -5.78% | max response (KB-3-1) -1.52% | max response (NIH3T3 [2]) 2.39% | outcome (HEK293T) | Potency (MCC-13) | Potency (MCC-26) | Potency (MKL-1) | Potency (MKL-2) | Potency (UISO) | Potency (WaGa) | Potency (C33A) | Potency (CASKI) | Potency (Es-2)

C#CCN(C)Cc1ccccc1
inactive: Potency (TAB165) | Potency (W2) | max response (CRL-7250) 4.31% | max response (HEK293) -27.7% | outcome (HaCat [1]) | max response (KB-3-1) -4.93% | max response (NIH3T3 [2]) 3.32% | outcome (HACAT [4]) | Potency (MCC-13) | Potency (MCC-26) | Potency (MKL-1) | Potency (MKL-2) | Potency (UISO) | Potency (WaGa) | Potency (C33A) | Potency (CAOV3) | Potency (CASKI) | Potency (Es-2)

Cc1cc(CC(=O)O)n(C)c1C(=O)c1ccc(Cl)cc1
inactive: Potency (TAB165) | Potency (W2) | outcome (CRL-7250) | outcome (HEK293) | max response (HaCat [1]) -1.31% | max response (KB-3-1) -2.26% and -15.1% | max response (NIH3T3 [2]) -0.54% | outcome (HEK293T) | Potency (MCC-13) | Potency (MCC-26) | Potency (MKL-1) | Potency (MKL-2) | Potency (UISO) | Potency (WaGa) | Potency (C33A) | Potency (CASKI) | Potency (Es-2)

O=c1cc[nH]c(=O)[nH]1
inactive: Potency (TAB165) | Potency (W2) | outcome (CRL-7250) | outcome (HEK293) | max response (HaCat [1]) -1.66% | max response (KB-3-1) 20.9% | outcome (NIH3T3 [2]) | outcome (HEK293T) | Potency (MCC-13) | Potency (MKL-1) | Potency (MKL-2) | outcome (NIH3T3 [3]) | Potency (UISO) | Potency (WaGa) | Potency (C33A) | Potency (CAOV3) | Potency (CASKI) | Potency (Es-2)

Nc1cc(=O)[nH]c(N)n1
inactive: outcome (CRL-7250) | max response (HEK293) 4.25% | outcome (HaCat [1]) | max response (KB-3-1) -2.08% | max response (NIH3T3 [2]) -15.9% | outcome (HACAT [4]) | Potency (MCC-13) | Potency (MCC-26) | Potency (MKL-1) | Potency (MKL-2) | Potency (UISO) | Potency (WaGa) | Potency (C33A) | Potency (Es-2)

O=C(O)CN1C(=O)c2cccc3cccc(c23)C1=O
inactive: Potency (TAB165) | Potency (W2) | max response (CRL-7250) -6.05% | outcome (HEK293) | outcome (HaCat [1]) | max response (KB-3-1) -7.36% | max response (NIH3T3 [2]) 0.928% | outcome (HACAT [4]) | outcome (HEK293T) | Potency (MCC-13) | Potency (MKL-1) | Potency (MKL-2) | Potency (UISO) | Potency (WaGa) | Potency (C33A) | Potency (CASKI) | Potency (Es-2)

O=C1N=C(O)CN1/N=C/c1ccc(-c2ccc([N+](=O)[O-])cc2)o1
inactive: outcome (CRL-7250) | max response (HEK293) -11.3% | outcome (HaCat [1]) | max response (KB-3-1) 4.36% | max response (NIH3T3 [2]) -4.3% | outcome (HACAT [4]) | Potency (MCC-13) | Potency (MKL-1) | Potency (MKL-2) | Potency (UISO) | Potency (WaGa) | Potency (C33A) | Potency (CAOV3) | Potency (CASKI) | Potency (Es-2)

COc1ccccc1O
inactive: Potency (TAB165) | Potency (W2) | max response (CRL-7250) 3.64% | max response (HEK293) -17.2% | max response (HaCat [1]) 3.89% | max response (KB-3-1) -18.3% and -7.82% | max response (NIH3T3 [2]) -2.65% | Potency (MCC-13) | Potency (MCC-26) | Potency (MKL-1) | Potency (MKL-2) | Potency (UISO) | Potency (WaGa) | Potency (C33A) | Potency (CAOV3) | Potency (CASKI) | Potency (Es-2)

O=C(O)CC(O)C(=O)O (centres undefined)
inactive: Potency (TAB165) | Potency (W2) | max response (CRL-7250) -10.5% | outcome (HEK293) | outcome (HaCat [1]) | max response (NIH3T3 [2]) 4.82% | outcome (HACAT [4]) | outcome (HEK293T) | Potency (MCC-13) | Potency (MKL-1) | Potency (MKL-2) | Potency (UISO) | Potency (WaGa) | Potency (C33A) | Potency (CASKI) | Potency (Es-2)

Nc1ccc(S(=O)(=O)Nc2ccccc2)cc1
inactive: Potency (TAB165) | Potency (W2) | outcome (CRL-7250) | outcome (HEK293) | outcome (HaCat [1]) | max response (NIH3T3 [2]) 3.32% | outcome (HACAT [4]) | outcome (HEK293T) | Potency (MCC-13) | Potency (MCC-26) | Potency (MKL-1) | Potency (MKL-2) | Potency (UISO) | Potency (WaGa) | Potency (C33A) | Potency (CAOV3) | Potency (CASKI) | Potency (Es-2)
